# Reference: the supplement of paper PMC13392028
# Whole data set: some 4,100 sequences, median “RBNS R-value (6-mer enrichment in protein-bound RNA vs input library)” near 0.96, cut for the highest 2% near 2.4. Only a selection was taken, and the highest values are over-represented in it overall.
# System: PyIESI-1 RRM domain (Plasmodium yoelii PY17X_0911200 aa 795-956, GST fusion)
# Assay: RBNS R-value (6-mer enrichment in protein-bound RNA vs input library) (ratio); higher = stronger binding preference; the methods of the paper give 50 / 100 / 500 nM protein instead
# Method: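 RNA Bind-n-Seq: recombinant GST-tagged IESI-1 RRM domain was incubated at room temperature with a random 40-nt in vitro transcribed RNA library at 250, 500 or 1000 nM protein. Bound RNA was pulled down on glutathione beads and sequenced. R-value is the enrichment of each 6-mer in the bound RNA relative to the input library. Each 6-mer sits inside the random 40-mer context, not as an isolated oligo. Values are replicate 1 only.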
Sequence,RBNS R-value (protein concentration: 250 nM),RBNS R-value (protein concentration: 500 nM),RBNS R-value (protein concentration: 1000 nM)
AGAUAA,0.936,1,1.02
CCGGCG,1.06,1.09,1.08
CUCUGA,1.97,1.91,1.94
GAUCAG,1.21,1.23,1.26
GUGAGA,1.03,1.06,0.984
GAAUCA,0.819,0.828,0.81
AGUCCU,0.811,0.839,0.826
AUUUAU,0.824,0.83,0.836
AGCUCC,0.982,0.991,1
CAUUAA,0.41,0.435,0.403
AUGAGC,1.51,1.48,1.49
CGUACU,0.773,0.765,0.73
CCUGAA,1.23,1.24,1.23
UACUUC,0.69,0.719,0.702
UCCAGG,1,1,1
UGAUGA,9.09,7.87,7.73
GCUGAG,1.21,1.18,1.15
ACGAUA,1.21,1.3,1.37
AAUCAC,0.701,0.714,0.718
UCGAUG,2.22,2.24,2.37
GCGGGC,1.09,1.09,1.07
ACGAUG,2.5,2.46,2.59
GAUGAC,3.66,3.41,3.46
CUGACA,1.26,1.25,1.26
CUGAAU,1.09,1.11,1.07

Sequence,RBNS R-value (protein concentration: 250 nM),RBNS R-value (protein concentration: 500 nM),RBNS R-value (protein concentration: 1000 nM)
GAUGGC,3.56,3.12,3.1
GCGAUU,2.19,2.21,2.28
UCUCAA,0.805,0.835,0.84
CGGGUA,0.923,0.929,0.9
CGUGAA,0.949,0.925,0.895
GGUGAG,0.98,0.993,0.943
UUACGC,0.784,0.803,0.805
CAAGGA,1,0.973,0.963
CUGAUG,6.48,5.8,5.87
UUGACC,1.42,1.42,1.47
CAGUUC,0.829,0.84,0.843
ACAUUG,1.19,1.17,1.2
AAUUUU,1.02,1.02,1.06
AUACCA,0.709,0.723,0.733
GGAUAU,0.856,0.872,0.845
GAUUGC,3.17,2.85,2.87
CAUUUU,0.849,0.886,0.903
GAUGAA,4.07,3.66,3.68
UGGAUU,1.02,1.04,1.01
CCCUCC,1.15,1.13,1.17
UCUGAC,1.13,1.12,1.13
UAUGGC,1.41,1.37,1.34
UAUGUA,0.585,0.616,0.581
CUUAGA,0.933,0.948,0.93
AUGAAG,1.53,1.51,1.47

Sequence,RBNS R-value (protein concentration: 250 nM),RBNS R-value (protein concentration: 500 nM),RBNS R-value (protein concentration: 1000 nM)
GCUGAU,3.92,3.7,3.79
GAUAGA,1.92,1.93,2
GAUUAG,2.44,2.41,2.5
UGAUUA,6.31,5.88,6.3
GAUUUG,4.2,3.81,3.78
GUCAAU,0.655,0.685,0.671
CAUGAU,5.84,5.36,5.72
GAUUCU,2.89,2.77,2.85
UACUAC,0.519,0.53,0.491
GUAAGU,0.66,0.682,0.638
GUUGAC,1.02,1.02,1.01
CAGCGU,0.779,0.809,0.78
CUGAUC,2.39,2.38,2.58
UAUUCU,0.707,0.731,0.734
GUGGCC,0.987,0.981,0.976
UUAGCC,0.885,0.907,0.915
UAAUGA,1.69,1.65,1.71
GGUGAA,1,1.02,0.954
AAUUGA,2.42,2.26,2.31
AUAAAA,0.85,0.843,0.844
GCGAUC,1.09,1.12,1.13
GGUGAC,1.01,1.04,0.983
AGAUGC,1.47,1.52,1.65
GUAGUG,0.958,0.965,0.926
AGGAUG,1.22,1.18,1.18

Sequence,RBNS R-value (protein concentration: 250 nM),RBNS R-value (protein concentration: 500 nM),RBNS R-value (protein concentration: 1000 nM)
AUUGAU,5.75,5.29,5.52
CUGCCA,1.03,1.05,1.07
AGCCUU,0.931,0.961,0.982
GUACUA,0.638,0.638,0.595
UUUGAC,1.48,1.47,1.5
GCGACC,1.08,1.08,1.09
UACAGC,0.713,0.73,0.722
CUUGAU,4.89,4.7,4.93
AUAUGA,1.78,1.74,1.84
UUGAGU,1.03,1.07,1.03
GCGAUG,2.65,2.56,2.65
GAUCGG,0.955,0.963,0.942
GUGGAG,0.967,0.977,0.96
GGGCUU,1.01,1.02,1.01
UUGAUC,2.63,2.7,2.9
AAUUCA,0.88,0.882,0.917
CCAUUU,0.871,0.913,0.936
GGGUGU,0.909,0.99,0.941
CGAUUG,2.25,2.18,2.2
CUUGAC,1.61,1.59,1.61
GAUUGU,1.51,1.5,1.51
GUGGCG,0.953,0.954,0.937
AGAUAU,0.962,0.983,1
ACAUCG,0.752,0.777,0.749
AGAUUC,1.47,1.49,1.58

Sequence,RBNS R-value (protein concentration: 250 nM),RBNS R-value (protein concentration: 500 nM),RBNS R-value (protein concentration: 1000 nM)
GUGAUA,2.97,2.94,3.2
GAAUGU,0.999,1,0.972
AGUGUA,0.664,0.68,0.657
UUGAAG,1.08,1.11,1.08
CUCACG,0.951,0.969,0.993
ACGCUG,1.14,1.13,1.13
GGGCAC,1.06,1.04,1.06
AACAUA,0.429,0.465,0.417
GAUUGA,3.24,3.03,3.05
CGGAUG,1.22,1.18,1.18
CAUUAG,0.57,0.593,0.579
GUAUGU,0.702,0.701,0.677
GACUCG,1.11,1.13,1.07
AAUGGU,0.878,0.894,0.881
UUGAGA,1.31,1.32,1.31
GAUAUG,2.3,2.32,2.43
GAUUCC,2.42,2.37,2.49
GAUAUA,1.32,1.36,1.53
AUGAUU,7.34,6.63,6.94
CGUUUG,1.1,1.09,1.08
UUUGAU,6.28,5.82,6.05
CGCUUA,0.602,0.629,0.617
UUUUGA,2.87,2.69,2.76
CUGAAC,1.05,1.06,1.05
GAUGAG,3.25,3.07,3.06

Sequence,RBNS R-value (protein concentration: 250 nM),RBNS R-value (protein concentration: 500 nM),RBNS R-value (protein concentration: 1000 nM)
UUGAUG,7.94,6.95,6.96
CACACU,0.829,0.834,0.839
CAUGCA,0.757,0.762,0.774
UCUGGC,1.18,1.18,1.17
GUGAUU,4.55,4.24,4.44
UCGAUA,1.17,1.23,1.29
UGGAUC,0.876,0.876,0.852
CAUGUU,0.726,0.757,0.737
AGAUGU,1.45,1.47,1.54
CGAUCC,1.19,1.22,1.26
GACAUG,1.52,1.48,1.5
GAGGAC,1.09,1.06,1.02
CAUUGC,1.1,1.11,1.11
CGUGAG,0.911,0.913,0.868
UUCUGC,1.19,1.21,1.22
ACACUC,1.07,1.05,1.07
AUUUGA,2.85,2.67,2.75
UCUGUU,0.847,0.911,0.878
UAGGAG,0.934,0.936,0.887
CGUGAU,3.46,3.26,3.39
UAUUGA,1.66,1.61,1.65
AGGCUU,0.943,0.943,0.919
UCACCA,0.862,0.849,0.9
CGACAG,1.01,0.998,0.998
GCUGAC,1.21,1.23,1.23

Sequence,RBNS R-value (protein concentration: 250 nM),RBNS R-value (protein concentration: 500 nM),RBNS R-value (protein concentration: 1000 nM)
UUUGAA,1.15,1.15,1.13
CGAUGG,2.05,1.98,2
AUUGAC,1.45,1.46,1.49
AAUUUG,1.6,1.54,1.6
AACUUC,0.893,0.92,0.901
AUUCGG,1.21,1.23,1.22
UCGAAU,0.871,0.871,0.846
CCGAUU,2.3,2.23,2.34
UUUUGC,1.25,1.28,1.3
GUGAUC,1.68,1.71,1.81
GAUUUA,2.58,2.52,2.7
GGGUUU,0.955,0.992,0.97
AAUGAC,1.19,1.23,1.25
CUGAUA,3.66,3.59,3.88
AAGGCU,0.979,0.991,0.95
UGAUUU,7.9,7.06,7.22
ACUGAG,1.18,1.19,1.13
UGAUAA,4.34,4.21,4.69
GUAAAA,0.762,0.753,0.701
AUGAGA,1.6,1.58,1.57
CGAUGU,2.03,2.04,2.13
UGAUAC,3.65,3.59,3.96
GAAUGA,2.5,2.31,2.3
GCUACG,0.896,0.915,0.905
UGAUGC,6.04,5.5,5.71

Sequence,RBNS R-value (protein concentration: 250 nM),RBNS R-value (protein concentration: 500 nM),RBNS R-value (protein concentration: 1000 nM)
AGUCAG,0.665,0.689,0.664
AAUUAA,0.471,0.515,0.483
AUGAAU,1.41,1.35,1.36
UAUUCA,0.554,0.565,0.571
CUGACC,1.23,1.22,1.27
CCGGUC,0.872,0.923,0.916
UCGCGU,0.843,0.85,0.835
GUCUGG,0.813,0.839,0.796
AAUUGU,0.811,0.836,0.821
UUUACC,0.764,0.778,0.794
GAGGAG,1.12,1.09,1.02
ACUGAC,1.18,1.16,1.18
AAUCCC,0.954,0.955,0.949
CGAUAC,1.26,1.34,1.39
AAUUAG,0.641,0.657,0.639
CACGAU,1.8,1.82,1.95
AGAUCA,0.82,0.812,0.814
AUGAUA,4.79,4.63,5.14
UCUUGC,1.12,1.17,1.18
